Laboratory results taken from PubChem BioAssay.
Active and inactive are the calls of the source.

Key:
[1] = small molecules captured by biotinylated probe aFSTL3 – biochemical, small-molecule microarray, fluorescence 635/667, stem cell growth factor project, primary screen (AID 1064); conditions: higher = more signal;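 further: measures binding of the biotinylated anti-FSTL3 antibody to printed compounds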
[2] = binders from COS7 lysate, DM2A8 probe, primary screen, torsin A project, cell lysate, small-molecule microarray, fluorescence 635/667 (AID 1065); conditions: higher = more signal, COS7 lysate expressing mutant human TOR1A
[3] = small molecules captured by biotinylated probe aFGF2 – biochemical, small-molecule microarray, fluorescence 635/667, stem cell growth factor project, primary screen (AID 1067); conditions: higher = more signal;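 further: measures binding of biotinylated aFGF2 protein to printed compounds on slides; z-score merges feature fluorescence and signal-to-noise across triplicate slides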
[4] = small molecules captured by biotinylated probe aFGF10 – biochemical, small-molecule microarray, fluorescence 635/667, stem cell growth factor project, primary screen (AID 1071); conditions: higher = more signal;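 further: score merges 667 nm spot intensity and signal to noise from triplicate slides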
[5] = target: Neurogenic locus notch homolog protein 2 (Homo sapiens) (UniProt Q04721); assay: small molecules binding Notch2 protein – biochemical, small-molecule microarray, 635 nm fluorescence, stem cell growth factors, primary screen (AID 1073); conditions: higher = more signal
Sequence of Neurogenic locus notch homolog protein 2 (Homo sapiens) (Q04721 whole entry, looked up, canonical isoform): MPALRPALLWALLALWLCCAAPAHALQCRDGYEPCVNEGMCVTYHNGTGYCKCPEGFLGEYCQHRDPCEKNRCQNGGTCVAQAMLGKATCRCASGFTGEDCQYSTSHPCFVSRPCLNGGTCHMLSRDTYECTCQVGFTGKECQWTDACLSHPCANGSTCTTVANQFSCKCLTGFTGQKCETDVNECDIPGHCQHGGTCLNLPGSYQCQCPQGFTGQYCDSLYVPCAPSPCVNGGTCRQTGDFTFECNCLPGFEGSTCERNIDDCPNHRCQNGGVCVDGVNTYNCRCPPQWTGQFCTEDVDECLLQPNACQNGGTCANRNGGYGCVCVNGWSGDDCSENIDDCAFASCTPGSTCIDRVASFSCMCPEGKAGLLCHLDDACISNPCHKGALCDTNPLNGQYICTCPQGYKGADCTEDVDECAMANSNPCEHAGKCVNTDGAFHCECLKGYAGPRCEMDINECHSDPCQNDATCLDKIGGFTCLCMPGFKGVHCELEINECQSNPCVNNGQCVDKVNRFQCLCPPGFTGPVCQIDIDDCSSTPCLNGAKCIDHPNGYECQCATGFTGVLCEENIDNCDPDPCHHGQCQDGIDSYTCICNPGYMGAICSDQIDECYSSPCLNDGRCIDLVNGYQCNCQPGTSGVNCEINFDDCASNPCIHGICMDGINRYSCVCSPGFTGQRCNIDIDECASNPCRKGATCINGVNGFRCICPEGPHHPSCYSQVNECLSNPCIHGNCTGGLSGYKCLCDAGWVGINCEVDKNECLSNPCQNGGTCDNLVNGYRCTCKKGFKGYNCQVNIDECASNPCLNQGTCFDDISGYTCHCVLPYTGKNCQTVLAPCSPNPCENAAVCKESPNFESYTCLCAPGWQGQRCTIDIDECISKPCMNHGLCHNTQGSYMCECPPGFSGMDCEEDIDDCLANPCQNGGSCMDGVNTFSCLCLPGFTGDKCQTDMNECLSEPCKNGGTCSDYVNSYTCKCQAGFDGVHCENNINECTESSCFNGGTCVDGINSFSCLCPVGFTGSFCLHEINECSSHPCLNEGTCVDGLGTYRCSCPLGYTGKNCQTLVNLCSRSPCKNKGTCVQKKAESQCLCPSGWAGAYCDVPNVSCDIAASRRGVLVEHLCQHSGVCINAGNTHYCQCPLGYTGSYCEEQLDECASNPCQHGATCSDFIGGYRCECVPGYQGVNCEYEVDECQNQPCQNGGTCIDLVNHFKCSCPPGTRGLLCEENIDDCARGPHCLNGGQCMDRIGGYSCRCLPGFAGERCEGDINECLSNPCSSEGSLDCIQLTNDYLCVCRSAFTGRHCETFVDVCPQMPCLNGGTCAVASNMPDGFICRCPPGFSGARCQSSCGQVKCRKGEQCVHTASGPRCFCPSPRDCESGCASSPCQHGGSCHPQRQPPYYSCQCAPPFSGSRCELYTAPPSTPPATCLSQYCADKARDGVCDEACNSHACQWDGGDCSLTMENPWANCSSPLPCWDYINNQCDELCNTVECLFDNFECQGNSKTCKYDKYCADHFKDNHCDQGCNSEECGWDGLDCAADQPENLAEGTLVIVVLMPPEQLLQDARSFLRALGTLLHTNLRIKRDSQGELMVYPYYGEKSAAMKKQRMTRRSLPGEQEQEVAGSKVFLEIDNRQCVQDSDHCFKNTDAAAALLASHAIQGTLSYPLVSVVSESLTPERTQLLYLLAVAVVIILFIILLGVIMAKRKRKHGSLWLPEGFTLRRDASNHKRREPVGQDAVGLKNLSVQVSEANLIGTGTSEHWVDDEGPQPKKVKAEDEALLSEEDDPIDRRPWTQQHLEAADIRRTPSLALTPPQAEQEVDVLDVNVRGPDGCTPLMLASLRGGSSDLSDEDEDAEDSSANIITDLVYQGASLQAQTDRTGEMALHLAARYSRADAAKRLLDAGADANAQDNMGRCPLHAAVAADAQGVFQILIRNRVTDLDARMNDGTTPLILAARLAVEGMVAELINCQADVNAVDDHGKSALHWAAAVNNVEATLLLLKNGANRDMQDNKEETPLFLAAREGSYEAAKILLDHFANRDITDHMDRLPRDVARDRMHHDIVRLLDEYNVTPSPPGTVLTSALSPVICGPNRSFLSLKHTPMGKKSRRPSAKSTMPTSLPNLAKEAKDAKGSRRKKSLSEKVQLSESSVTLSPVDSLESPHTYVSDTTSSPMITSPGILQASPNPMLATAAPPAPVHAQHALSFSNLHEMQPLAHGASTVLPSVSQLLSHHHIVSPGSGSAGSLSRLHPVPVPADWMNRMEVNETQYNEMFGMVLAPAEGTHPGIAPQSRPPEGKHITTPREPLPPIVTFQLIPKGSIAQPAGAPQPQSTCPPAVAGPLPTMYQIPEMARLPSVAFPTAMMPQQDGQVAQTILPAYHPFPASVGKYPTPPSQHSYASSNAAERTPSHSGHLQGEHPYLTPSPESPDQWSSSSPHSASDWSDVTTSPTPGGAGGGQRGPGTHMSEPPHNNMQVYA

[6] = target: Pro-neuregulin-1, membrane-bound isoform (Homo sapiens) (UniProt Q02297); assay: small molecules binding neuregulin-1 protein – biochemical, small-molecule microarray, fluorescence 635/667, psychiatric disease protein project, primary screen (AID 1075); conditions: NRG1 binding, 635 nm fluorescence, higher = more signal;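 further: score combines 667 nm spot fluorescence with signal to noise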
Sequence of Pro-neuregulin-1, membrane-bound isoform (Homo sapiens) (Q02297 whole entry, looked up, the tested form may be a part, canonical isoform): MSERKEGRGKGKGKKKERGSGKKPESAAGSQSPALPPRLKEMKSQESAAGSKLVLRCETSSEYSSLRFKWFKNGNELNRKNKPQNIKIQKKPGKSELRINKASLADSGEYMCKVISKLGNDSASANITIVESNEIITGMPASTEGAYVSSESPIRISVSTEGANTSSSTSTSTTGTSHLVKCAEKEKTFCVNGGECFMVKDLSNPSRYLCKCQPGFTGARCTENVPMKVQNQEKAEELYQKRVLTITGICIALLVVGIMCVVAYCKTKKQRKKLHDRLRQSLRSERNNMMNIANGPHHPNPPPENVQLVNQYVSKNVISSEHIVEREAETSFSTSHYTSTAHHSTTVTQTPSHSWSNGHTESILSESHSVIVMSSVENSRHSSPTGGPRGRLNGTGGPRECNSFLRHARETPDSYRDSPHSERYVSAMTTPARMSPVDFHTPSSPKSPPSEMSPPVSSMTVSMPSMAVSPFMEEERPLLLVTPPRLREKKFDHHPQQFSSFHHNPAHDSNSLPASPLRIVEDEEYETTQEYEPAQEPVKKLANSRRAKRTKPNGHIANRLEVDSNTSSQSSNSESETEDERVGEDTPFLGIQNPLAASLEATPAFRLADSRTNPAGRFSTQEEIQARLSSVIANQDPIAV

[7] = tested on: Neuregulin-1 EGF-like domain; assay: small molecules binding NRG1 EGF domain – biochemical, small-molecule microarray, 635 nm fluorescence, primary screen (AID 1081); conditions: higher = more signal;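 further: binding of the protein to compounds printed on small-molecule microarray slides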
[8] = FRG1 expression reporter modulators in myotubes – cell-based, C2C12 myotubes, firefly/Renilla luciferase, luminescence, FRG1 inhibition for FSHD, primary screen (AID 1084); conditions: FRG1 promoter luciferase, higher = more signal, called active from +8 up or from −8 down
[9] = small molecules captured by biotinylated probe aFST – biochemical, small-molecule microarray, fluorescence 635/667, stem cell growth factor project, primary screen (AID 1086); conditions: higher = more signal;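 further: score merges 667 nm fluorescence with signal-to-noise of each printed compound spot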
[10] = binders of probe aHhip on microarray, primary screen, stem cell growth factor project, biochemical, small-molecule microarray, fluorescence 635/667 (AID 1087); conditions: higher = more signal;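 further: score merges spot fluorescence at 667nm with spot signal to noise ratio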
[11] = tested on: PRMT1 (protein arginine N-methyltransferase 1); assay: small molecules binding arginine methyltransferase PRMT1 – biochemical, small-molecule microarray, 635 nm fluorescence, primary screen (AID 1088); conditions: higher = more signal;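 further: binding of Prmt1 protein to compounds spotted on small-molecule microarray slides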
[12] = growth effects on S. cerevisiae YJM789 – YJM789 clinical isolate, OD600, 24 h, basal, primary screen (AID 1089); conditions: higher = more signal, called active from +8 up or from −8 down;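 further: growth of clinical yeast isolate S. cerevisiae YJM 789 seeded 1000 cells per well; test concentration not given here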
[13] = S. pombe growth modifiers, basal conditions – strain 972, OD600, 24 h, no modulator, primary screen (AID 1090);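 further: basal condition with compound alone and no growth modifier present; test concentration not given here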; conditions: S. pombe 972 growth, higher = more signal, called active from +8 up or from −8 down
[14] = budding yeast growth modifiers under rapamycin – strain BY4716, OD600, 96 h, primary screen (AID 1091); further: test concentration not given here; conditions: S. cerevisiae BY4716 + rapamycin, higher = more signal, called active from +8 up or from −8 down
[15] = target: Torsin-1A-interacting protein 2 (Homo sapiens) (UniProt Q8NFQ8); assay: small molecules binding lysate-expressed LULL1 – cell lysate, human LULL1 lysate, 635/667 nm fluorescence, primary screen (AID 1092); conditions: small-molecule microarray, hLULL1 lysate binding, 635 nm fluorescence; higher = more signal;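 further: probe is lysate of COS7 cells overexpressing human LULL1; score merges per-feature 667 nm fluorescence with signal-to-noise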
Sequence of Torsin-1A-interacting protein 2 (Homo sapiens) (Q8NFQ8 whole entry, looked up): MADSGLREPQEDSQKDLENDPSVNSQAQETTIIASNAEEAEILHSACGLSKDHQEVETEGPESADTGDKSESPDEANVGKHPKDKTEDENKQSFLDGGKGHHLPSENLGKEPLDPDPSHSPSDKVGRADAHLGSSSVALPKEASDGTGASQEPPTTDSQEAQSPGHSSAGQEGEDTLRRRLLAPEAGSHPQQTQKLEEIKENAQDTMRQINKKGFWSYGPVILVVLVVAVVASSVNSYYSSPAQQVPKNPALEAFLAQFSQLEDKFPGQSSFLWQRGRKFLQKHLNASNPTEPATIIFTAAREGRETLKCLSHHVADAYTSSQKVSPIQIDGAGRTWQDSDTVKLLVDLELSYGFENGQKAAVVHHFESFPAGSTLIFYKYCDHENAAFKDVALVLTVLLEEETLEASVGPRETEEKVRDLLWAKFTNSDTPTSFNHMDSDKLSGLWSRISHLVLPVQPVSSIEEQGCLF

[16] = optical density change of DRC41 E. coli – strain DRC41, OD650, 24 h, E. coli filamentation project, primary screen (AID 1093);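 further: MC1000 strain lacking acrAB efflux and sulA so SOS filamentation is blocked; test concentration not given here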; conditions: E. coli DRC41 growth, higher = more signal, called active from +8 up or from −8 down
[17] = probe aLefty2 binding to arrayed compounds – biochemical, biotinylated probe, 635/667 nm fluorescence, primary screen (AID 1094); conditions: small-molecule microarray, higher = more signal;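 further: score merges spot fluorescence near 667 nm with spot signal-to-noise ratio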
[18] = tested on: Noggin (protein binding on small-molecule microarray); assay: small molecules binding Noggin protein – biochemical, 635/667 nm fluorescence, primary screen (AID 1095); conditions: 635 nm fluorescence, higher = more signal;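 further: score merges 667 nm feature fluorescence with signal to noise over triplicate slides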
[19] = target: Neurogenic locus notch homolog protein 3 (Homo sapiens) (UniProt Q9UM47); assay: small molecules binding NOTCH3 protein – biochemical, 635/667 nm fluorescence, primary screen (AID 1096); conditions: small-molecule microarray, 635 nm fluorescence, higher = more signal
[20] = probe aEGFR binding to arrayed compounds – biochemical, biotinylated probe, 635/667 nm fluorescence, primary screen (AID 1097); conditions: small-molecule microarray, higher = more signal;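 further: probe is a biotinylated anti-EGFR antibody binding compounds printed on slides; score combines fluorescence near 667 nm and signal to noise of each spot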

| SMILES | composite z-score [1] | composite z-score [2] | composite z-score [3] | composite z-score [4] | composite z-score [5] | composite z-score [6] | composite z-score [7] | z-score [8] | composite z-score [9] | composite z-score [10] | composite z-score [11] | z-score [12] | z-score [13] | z-score [14] | composite z-score [15] | z-score [16] | composite z-score [17] | composite z-score [18] | composite z-score [19] | composite z-score [20] |
| --- | --- | --- | --- | --- | --- | --- | --- | --- | --- | --- | --- | --- | --- | --- | --- | --- | --- | --- | --- | --- |
| C=CC[C@@]12N=C(c3ccc(OCCCO)cc3)O[C@@H]1c1ccccc1N(CCC)C2=O | 0.953 | -0.0868 | 0.0528 | 0.288 | 0.381 | 0.984 | 1.21 | 2.39 (inactive) | 0.298 | -0.0645 | 1.55 | -1.01 (inactive) | -2.42 (inactive) | -0.71 (inactive) | 3.12 | 1.34 (inactive) | 0.219 | 0.916 | 1.07 | -0.108 |
| [N-]=[N+]=NCc1ccccc1[C@@H]1OC(c2ccc(OCCCO)cc2)=N[C@]1(Cc1ccccc1N=[N+]=[N-])C(=O)NCC(O)CO (stereo not given in full) | -0.166 | 0.57 | 0.145 | 0.61 | 1.53 | 1.99 | 0.981 | 0.0407 (inactive) | 1.84 | 0.272 | 1.18 | 0.263 (inactive) | 0.21 (inactive) | 0.622 (inactive) | 3.29 | 0.712 (inactive) | 0.81 | 0.92 | 0.962 | 0.235 |
| CC(C)C(=C=CC[C@H](O)c1ccccc1OCCO)C[C@H](O)COCc1ccccc1 | -0.322 | -0.0849 | -0.136 | 0.483 | -0.284 | 0.294 | 0.767 | -0.843 (inactive) | -0.064 | -0.0994 | 0.251 | -0.024 (inactive) | -1.26 (inactive) | -0.501 (inactive) | 2.8 | -0.0543 (inactive) | -0.187 | -0.0604 | -0.287 | -0.13 |
| CCOC(=O)C1=CCC(c2cc3ccccc3[nH]2)N(CCN2CC(C(=O)OCC)=CCC2c2cc3ccccc3[nH]2)C1 (stereo not given) | -0.0107 | -0.75 | -0.0216 | 0.433 | 1.06 | 1.82 | 1.32 | 2.57 (inactive) | 0.74 | -0.361 | 1.4 | -1.61 (inactive) | 0.97 (inactive) | -0.34 (inactive) | 3.38 | 0.053 (inactive) | 0.0094 | 0.38 | 0.862 | -0.0084 |
| COCCCNC(=O)[C@@]1(Sc2ccc(C)cc2)CC(=O)N(Cc2ccccc2C(F)(F)F)[C@@H]1c1ccc(CO)cc1I | 1.21 | -0.204 | -0.132 | -2.12 | -1.8 | 1.17 | -0.823 | -0.903 (inactive) | -0.228 | -0.132 | 0.242 | -0.394 (inactive) | -1.05 (inactive) | 0.461 (inactive) | 1.08 | 0.217 (inactive) | 0.0245 | -2.51 | -1.4 | -0.203 |
| CN1C(=O)C2C(C3CC3)C=C3CN(Cc4cccc(Cl)c4)[C@@H]([C@@H](O)Cc4ccccc4)C3C2C1=O (stereo not given in full) | -0.357 | 0.268 | -0.229 | 0.0719 | 0.999 | 1.03 | 1.23 | -1.31 (inactive) | -0.156 | 0.0854 | 1.57 | 0.347 (inactive) | -1.87 (inactive) | -0.539 (inactive) | 2.94 | 1.71 (inactive) | -0.126 | 1.23 | 1.15 | -0.0679 |
| COC(=O)[C@@]1(Cc2ccc(OC)cc2)[C@H]2c3cc(C(=O)N4CCCC4)n(Cc4c(CO)[nH]cc(C)c4=O)c3C[C@H]2CN1C(=O)c1ccccc1 | 0.0744 | 0.31 | -0.06 | 0.505 | 1.57 | 1.11 | 0.802 | -1.02 (inactive) | 0.829 | 0.0302 | 0.413 | -1.56 (inactive) | 0.801 (inactive) | 0.147 (inactive) | 3.35 | -0.391 (inactive) | 0.601 | -0.243 | 0.381 | -0.0728 |
| [N-]=[N+]=Nc1ccccc1C[C@@]1(C(=O)NCc2ccccc2)N=C(c2ccc(OCCCO)cc2)O[C@@H]1c1ccccc1N=[N+]=[N-] | 0.581 | 0.504 | 0.0678 | 1.04 | 1.09 | 0.966 | 1.06 | -1.24 (inactive) | 0.602 | -0.175 | 1.58 | -0.642 (inactive) | -0.468 (inactive) | 5.27 (inactive) | 1.69 | 0.0498 (inactive) | 0.469 | 1.2 | 0.762 | 0.0883 |
| CCC(CC)C(O)C1C=CC2C(=O)N(c3ccccc3)C(=O)C2N1Nc1ccccc1F (stereo not given) | -0.226 | 1.01 | -0.0222 | 0.715 | 1.48 | 1.29 | 1.38 | -0.556 (inactive) | 1 | 0.0373 | 0.203 | 0.175 (inactive) | 0.44 (inactive) | -0.0875 (inactive) | 3.23 | -0.636 (inactive) | 0.172 | -0.19 | 0.78 | -0.04 |
| COc1cc(C(O)C2C=CC3C(=O)N(c4ccccc4)C(=O)C3N2Nc2ccccc2F)cc(OC)c1OC (stereo not given) | -0.0643 | 0.155 | 0.0253 | 0.935 | 1.64 | 1.93 | 1.29 | 1.26 (inactive) | 0.612 | 0.252 | 1.54 | 0.785 (inactive) | 0.578 (inactive) | 1.32 (inactive) | 3.58 | -0.629 (inactive) | 0.122 | 0.334 | 1.09 | -0.027 |
